Anthrax LF prot: blocks Bacillus anthracis lethal factor protease. P15917. multiplex microsphere protease cleavage assay, LF. inhibition, % at 10 µM. 360,000 compounds, 0.12% hits. AID 588501
BoNT-A LC inh2: BoNT A light chain protease inhibition; multiplex microsphere protease substrate cleavage, flow cytometry; inhibition, % at 10 µM; 360,000 compounds, 0.17% hits; AID 588499
Autofluor counter: flagged as autofluorescent in microsphere protease counterscreen; compound autofluorescence counterscreen, microsphere flow cytometry; active compounds read high; fluorescence intensity (test concentration not listed); 360,000 compounds, 3.1% hits; in the data active = fluorescence intensity above about 16000; inconclusive = no clear call, values can overlap the other calls
MazF activator: MazEF (E. coli) toxin RNase activation. 350,000 compounds, 0.32% hits. FAM/BHQ RNA-DNA oligo cleavage fluorescence, 5 h. activation, % at 20 µM. P0AE70. AID 504720; in the data active = activation above about 50%
Target sequence (P0AE70 whole entry, looked up): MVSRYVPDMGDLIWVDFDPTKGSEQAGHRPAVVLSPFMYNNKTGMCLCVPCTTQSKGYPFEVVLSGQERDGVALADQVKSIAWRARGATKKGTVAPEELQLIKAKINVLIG
BoNT F protease: blocks Botulinum neurotoxin F light chain protease. inhibition, % at 10 µM. 360,000 compounds, 0.22% hits. AID 588497. Multiplex microsphere protease cleavage assay, flow cytometry; in the data active = inhibition above about 35%, passing the limit was not always enough; inconclusive = no clear call, values can overlap the other calls
A number is an active result; i = inactive; ? = inconclusive; nt = no result given. Rows were chosen to be rich in hits. Some 3.6% of all compounds tested hit in one or more screens of this group. Rule as the data show it, unless noted: active = inhibition above about 30%; inconclusive = no clear call, values can overlap the other calls; inactive = below that.

SMILES	Anthrax LF prot	BoNT-A LC inh2	Autofluor counter	MazF activator	BoNT F protease
O=C(Nc1cccc(-c2nc3ccccc3s2)c1)c1cc(-n2cnnc2)ccc1Cl	i	i	i	i	i
FC(F)Sc1ccc(NC(=S)NC(c2ccccc2)c2ccccc2)cc1	i	i	i	127	i
Cc1c(NC(=O)c2cccc(NC(=O)Cc3c(F)cccc3Cl)c2)c(=O)n(-c2ccccc2)n1C	i	i	i	i	i
C[C@@H]1CN([C@@H](C)CO)C(=O)CCCn2nncc2CO[C@H]1CN(C)S(C)(=O)=O	i	i	i	i	i
CC(OC(=O)CNC(=O)C12CC3CC(CC(C3)C1)C2)C(=O)Nc1ccc(S(N)(=O)=O)cc1 (centres undefined)	i	i	i	i	i
CCN(CC)c1ccc([C@H]2[C@@H]3CCCC[C@]3(O)CCN2CC(=O)NCc2ccco2)cc1	i	i	i	i	i
COc1ccc(CCN2C(=O)CCC2(C)C(=O)NCc2cccnc2)cc1OC (centres undefined)	i	i	i	i	i
COc1cccc(CNC(=O)[C@@H]2CCCN2C(=O)[C@@H]2CCCN2C(=O)c2cccc(OC)c2)c1	i	i	i	nt	i
CC(NC(=O)c1ccccc1F)c1nnc(SCC(=O)Nc2nnc(C3CC3)s2)n1C (centres undefined)	nt	nt	nt	i	nt
CN(Cc1ccc(Cl)c(Cl)c1)C(=O)C1CSC2(C)CCC(=O)N12 (centres undefined)	i	i	i	i	i
CCOc1ccccc1CN1C(=O)C2(OCCO2)c2ccccc21	i	i	i	i	?
Cc1ccc(S(=O)(=O)N2CCSC2C(=O)O)cc1 (centres undefined)	i	i	i	i	i
O=C(NC(C(=O)N/N=C/c1cc([N+](=O)[O-])ccc1O)c1n[nH]c(=O)c2ccccc12)c1ccccc1 (centres undefined)	i	i	i	i	i
CCn1c(-c2cccnc2Cl)nc2cc(Cl)c(Cl)cc21	i	?	23561	i	i
CC(=O)Nc1ccc(Nc2nc(-c3cc4ccccc4oc3=O)cs2)cc1	i	i	i	63	?
COc1ccccc1N1CCN(C(=O)CCn2c(=O)[nH]c3ccccc3c2=O)CC1	i	?	22600	i	i
CCC(Sc1nc(C)cc(=O)[nH]1)C(=O)Nc1nc(-c2ccccc2)cs1 (centres undefined)	i	i	22493	i	i
CSc1cccc(NC(=O)CSc2nnc(C)s2)c1	i	i	16404	i	i
Cc1ccnc(NC(=O)c2cc(-n3cnnc3)ccc2Cl)c1	i	?	22908	i	i
CC(=O)N1N=C(c2cccs2)CC1c1cccc([N+](=O)[O-])c1 (centres undefined)	i	i	i	i	i
CSc1cccc(NC(=O)CCCn2c(=O)c3cccn3c3cccnc32)c1	i	i	i	i	i
O=C(CNC(=O)c1ccccc1F)NC1CC1	i	?	19571	i	i
O=C(C/C=N/OCc1c(Cl)cccc1Cl)c1ccccc1	i	i	23991	i	i
CC/C(=N/Nc1ccc(Cl)cc1)c1cnnc(SC)n1	i	i	i	i	i
O=C(CCN=C1NS(=O)(=O)c2ccccc21)OCc1nnc(-c2ccccc2)o1	i	i	i	i	i
SMILES	Anthrax LF prot	BoNT-A LC inh2	Autofluor counter	MazF activator	BoNT F protease
O=C(O)C=C1CCN(c2ncc(C(F)(F)F)cc2Cl)CC1	i	i	i	i	i
O=S1(=O)CC2(N3CCOCC3)CCCCCCC21 (centres undefined)	i	i	23822	i	i
Cc1ccc(N2C(=O)NC(=O)/C(=C/c3ccc(OC(=O)c4cccs4)cc3)C2=O)cc1	i	?	24767	i	i
O=C(O)CN1C(=O)/C(=C\c2cc(Br)ccc2OCc2ccc(Cl)cc2)SC1=S	i	i	i	i	i
CC(/C=N/NC(=O)Cc1cccs1)=C\c1ccco1	i	?	21994	i	i
Cc1ccc(-n2c(SCC(=O)N3CCCc4ccccc43)nnc2-c2cccnc2)c(C)c1	i	i	26671	i	i
COc1cccc(-c2cc(C(F)(F)F)nc(-n3cncn3)n2)c1	i	?	25001	i	i
CSCCC(NC(=O)c1cccc(C)c1)C(=O)NCc1cccs1 (centres undefined)	i	i	i	i	i
S=c1[nH]nc(C2CCCCC2)n1/N=C/c1ccc(Br)s1	i	?	i	i	38.7
CC[C@@H]1C/C=C\Cc2ccccc2[C@@H](C(=O)C[C@H](O)CC(C)=O)OC1=O	i	i	i	i	i
Cc1ccc(CNC(=O)CN2C(=O)C3(OCCCO3)c3ccccc32)cc1	i	38	i	i	40
O=C1NC2(CCCCC2)N=C1c1ccc(Br)cc1	i	i	i	i	i
CN1CCc2c(sc3c2C(=O)NC(c2cn(Cc4ccccc4)c4ccccc24)N3)C1 (centres undefined)	i	i	20205	i	i
O=C(Nc1ccccc1C(=O)N1CCCCC1)C1CCCCC1	i	i	22702	i	i
COc1ccc(CCNC(=O)CSCc2ccc(C)cc2)cc1OC	i	i	i	i	i
Cc1cc(C)c(OCCNCc2ccccc2)c(C)c1	i	i	i	i	i

From PubChem
